Potency and outcome data for 19 compounds are collected here from PubChem BioAssay (NCATS).

Inconclusive results are not listed. Where a structure was tested more than once in an assay, its records may differ in their call. Activity calls are given as the source filed them. The call rests on the fitted dose curve; in most records, active means well fitted curve in the direction sought with a large enough effect; inconclusive means small, poorly fitted or top-dose-only effect, or another doubt; inactive means no such curve, though single readings can be large; an effect the other way counts as inactive or inconclusive.

For experiment [1], the system named is MCC-13. As to the kind of experiment: qHTS assay to identify novel small-molecules to repurpose for Merkel cell carcinoma treatment (AID 1296009). Further: nearly all actives have a fitted effect of over 60% in size. To be noted: MCC and control cell lines, CellTiter-Glo viability, 72 h; series mostly up to 46 µM. The method, boiled down: (§1)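 Cells were incubated with compound for 72 hr at 37 degree celsius before CellTiter-Glo addition. Luminescence was normalized with no-cell wells as full cytotoxicity and DMSO as baseline.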

The test system of experiment [2] is MCC-26. The experiment is described as above. To be noted: MCC and control cell lines, CellTiter-Glo viability, 72 h; series mostly up to 46 µM. The method, boiled down:
as §1
Background: Cellular ATP, detected with luciferase, serves as a proxy for viable cell number.

For experiment [3], the system named is MKL-1. The experiment is described as above. To be noted: MCC and control cell lines, CellTiter-Glo viability, 72 h; series mostly up to 46 µM. The method, boiled down:
as §1

Experiment [4] has as its system MKL-2. The description is as above. Conditions: MCC and control cell lines, CellTiter-Glo viability, 72 h; series mostly up to 46 µM. The method, boiled down:
as §1

The subject of experiment [5] is UISO. The description is as above. Conditions: MCC and control cell lines, CellTiter-Glo viability, 72 h; series mostly up to 46 µM. The gist of the method: as §1
For experiment [6], the system named is WaGa. Described as above. Conditions: MCC and control cell lines, CellTiter-Glo viability, 72 h; series mostly up to 46 µM. The method, boiled down:
as §1

In experiment [7] the test system is C33A. As to the kind of experiment: Primary qHTS to identify gynecologic anti-cancer compounds using libraries of approved drugs and bioactive compounds (AID 1345084). Further: nearly all actives have a fitted effect of over 55% in size. To be noted: Gynecologic cancer cell panel viability, ATPlite luminescence, 48 h; series mostly up to 57.5 µM. The gist of the method:
(§2)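 ATP-based viability (ATPlite), 1,000 cells/well, 16 h pre-incubation, 48 h compound at 37 C, 5% CO2, 15 min RT before read.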
On the technique in general: In qHTS, concentration-response curves come from the screen itself.

In experiment [8] the test system is CAOV3. The description is as above. To be noted: Gynecologic cancer cell panel viability, ATPlite luminescence, 48 h; series mostly up to 57.5 µM. The gist of the method:
as §2

Experiment [9] concerns CASKI. The description is as above. Conditions: Gynecologic cancer cell panel viability, ATPlite luminescence, 48 h; series mostly up to 57.5 µM. The gist of the method: as §2
Experiment [10] deals with NIH3T3. In words: qHTS assay to identify novel small-molecules to repurpose for Merkel cell carcinoma treatment (AID 1296009). Further: nearly all actives have a fitted effect of over 60% in size. Conditions: MCC and control cell lines, CellTiter-Glo viability, 72 h; at 44.8 µM (top of the series) unless noted. The gist of the method:
as §1
Potency means the concentration at half of the fitted maximal effect.

In the case of `Cc1cccc(C)c1NC1=NCCCS1`, the Potency entry in [1], in experiment [2], in [3], in [4], in [5] and in experiment [6] was “inactive” throughout. Also, the Potency result in [7], in experiment [8] and in [9] was “inactive” throughout.

`Nc1ccncc1`: the Potency result in experiment [1], in [2], in experiment [3], in [4], in [5] and in experiment [6] was “inactive” in each case. Also, the Potency result in [7], in experiment [8] and in [9] was “inactive” each time.

As for `CNCC(O)c1ccc(O)cc1` (stereo not given), the Potency result in experiment [1], in [3], in [4], in experiment [5], in [6] and in experiment [7] was “inactive” in each case. Also, the Potency entry in experiment [8] and in experiment [9] was “inactive” throughout. The compound was classed as inactive in experiment [10].

`O=[N+]([O-])c1cc([As](=O)(O)O)ccc1O`: the Potency entry in experiment [1], in [2], in experiment [3], in experiment [5], in experiment [6] and in experiment [7] was “inactive” each time. For the same compound, the Potency entry in experiment [8] and in experiment [9] was “inactive” in each case. The result in [10] was inactive.

`Cc1ccc(S(=O)(=O)N[C@@H](CCCCN)C(=O)CCl)cc1`: the Potency result in [1], in [3], in experiment [4], in experiment [5], in experiment [6] and in experiment [7] was “inactive” each time. Moreover, the Potency result in experiment [8] and in experiment [9] was “inactive” each time. Further, the compound was called inactive in experiment [10].

As for `COc1ccc(Cc2nccc3cc(OC)c(OC)cc23)cc1OC`, the Potency entry in experiment [1], in [2], in [3], in experiment [4], in [5] and in experiment [6] was “inactive” each time. Besides, the Potency entry in [8] is “inactive”.

`CCC1(C2=NCCN2)Cc2ccccc2O1` (stereo not given): the Potency entry in [1], in experiment [2], in experiment [3], in experiment [4], in [5] and in [6] was “inactive” in each case. Besides, the Potency result in [7], in [8] and in experiment [9] was “inactive” throughout.

Consider `CCN(C(C)=O)c1cccc(-c2ccnc3c(C#N)cnn23)c1`, for which the Potency result in [1], in experiment [3], in [4], in experiment [5], in [6] and in experiment [7] was “inactive” throughout. The Potency result in experiment [8] and in experiment [9] was “inactive” throughout. Further, the call in experiment [10] was inactive.

For the compound `CCOC(=O)C1(c2ccccc2)CCN(CCC(C#N)(c2ccccc2)c2ccccc2)CC1`, the Potency entry in experiment [1], in experiment [2], in experiment [3], in [7], in [8] and in experiment [9] was “inactive” each time.

Consider `CC[C@@H](CO)NC(=O)[C@@H]1C=C2c3cccc4c3c(cn4C)C[C@H]2N(C)C1`, for which the Potency result in experiment [1], in [2], in experiment [7], in experiment [8] and in experiment [9] was “inactive” each time. Also, the Potency in experiment [3] was 21.1 µM (active).

For the compound `O=C1CC[C@@]2(O)[C@H]3Cc4ccc(O)c5c4[C@@]2(CCN3CC2CC2)[C@H]1O5`, the Potency entry in experiment [1], in [3], in experiment [4], in experiment [5], in experiment [6] and in experiment [7] was “inactive” each time. Also, the Potency entry in [8] and in [9] was “inactive” each time. In addition, the result in experiment [10] was inactive.

For the compound `CNC(=O)c1ccc(N2C(=S)N(c3ccc(C#N)c(C(F)(F)F)c3)C(=O)C23CCC3)cc1F`, the Potency result in experiment [1], in [2], in [3], in experiment [4], in experiment [5] and in [6] was “inactive” each time. Moreover, the Potency entry in experiment [7], in experiment [8] and in [9] was “inactive” throughout.

On to `N#CC(C#N)=Cc1ccc(O)c(O)c1`, for which the Potency result in experiment [1], in [2], in experiment [7], in experiment [8] and in experiment [9] was “inactive” each time. In addition, the results for the Potency in experiment [3] and in [6] were 7.5 µM (active) and 13.3 µM (active), respectively.

Turning to `NCCc1cc(O)c(O)cc1O`, the Potency result in experiment [1], in [3], in experiment [4], in experiment [5], in experiment [6] and in [7] was “inactive” each time. In addition, the Potency result in [8] and in [9] was “inactive” throughout. Besides, in experiment [10], the result was inactive.

With `COc1ccccc1N1CCNCC1`, the Potency entry in [1], in [2], in experiment [3], in experiment [4], in [5] and in [6] was “inactive” in each case. Also, the Potency entry in experiment [7], in [8] and in experiment [9] was “inactive” each time.

For the compound `COc1ccc(C(CN(C)C)C2(O)CCCCC2)cc1` (stereo not given), the Potency entry in experiment [1], in experiment [3], in [4], in experiment [5], in experiment [6] and in [7] was “inactive” throughout. The Potency entry in experiment [8] and in experiment [9] was “inactive” throughout. The compound was called inactive in experiment [10].

`CC(C)(C)NCC(O)c1cc(Cl)c(N)c(Cl)c1` (stereo not given): the Potency result in experiment [1], in experiment [3], in experiment [4], in experiment [5], in experiment [6] and in [7] was “inactive” each time. Besides, the Potency entry in [8] and in experiment [9] was “inactive” throughout. Further, the outcome in experiment [10] was inactive.

Regarding `Oc1cc(Cl)ccc1Oc1ccc(Cl)cc1Cl`, the Potency in experiment [1] is 44.2 µM (active) and inactive; in experiment [4], 24.8 µM (active); in experiment [5] it was 44.2 µM (active); in [6], 55.6 µM (active); in [7], 28.2 µM (active) and inactive; in [9], 39.8 µM (active) and inactive. Besides, the Potency entry in experiment [2] and in experiment [8] was “inactive” each time.

For the compound `CCN(CC)C(=O)N[C@@H]1C=C2c3cccc4[nH]cc(c34)C[C@@H]2N(C)C1`, the Potency result in experiment [1], in experiment [3], in [4], in [5], in experiment [6] and in experiment [7] was “inactive” throughout. Moreover, the Potency entry in experiment [8] and in [9] was “inactive” in each case. Besides, the compound was called inactive in experiment [10].
